Source: PubChem (National Center for Advancing Translational Sciences (NCATS))
CHX counter – Cycloheximide Counterscreen for Small Molecule Inhibitors of Shiga Toxin; max response, %; cell reporter, cycloheximide protein synthesis inhibition counterscreen; 300,000 tested, 12% active; AID 2314, 2010; in the data active = max response mostly above about 13%, no sharp cut-off; inactive = mostly below about 14%; note: read at 38.3 µM for the half of the compounds with a filed dose; 0% is about no effect
Pf growth 96h – Primary qHTS for delayed death inhibitors of the malarial parasite plastid, 96 hour incubation. P. falciparum luciferase reporter growth, 96 h. Potency, µM (top dose mostly 28.7 µM), without a hit: at the top dose activity change, negative = inhibition, hits mostly inhibitors. 320,000 tested, 6.9% active. AID 504834, 2011; note: potency is the fitted concentration of half-maximal effect; % is set by controls: 0 for no effect and ±100 for the full control effect
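Delayed-death screen, second-generation endpoint: infected erythrocytes, 2% hematocrit, 0.05% parasitemia final; 96 hours at 37 C, 5% CO2; luciferase detection reagent; luminescence decrease equals reduced growth.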
Shiga inhibitor – A qHTS for Small Molecule Inhibitors of Shiga Toxin; Vero cells, Shiga toxin protein synthesis inhibition reporter; inhibition, % at 38.7 µM; 290,000 tested, 9.2% active; AID 2315, 2010; in the data active = inhibition mostly above about 28%, no sharp cut-off; inactive = mostly below about 43%; note: 0% is about no effect
NS1 inh – qHTS Assay for Inhibitors of Influenza NS1 Protein Function; Potency, µM (top dose mostly 46.1 µM), without a hit: at the highest dose activity, positive = more growth; 270,000 tested, 0.4% active; calls by dose curve; note: potency is the fitted concentration of half-maximal effect; actives are rising curves; nearly all actives have a fitted effect of over 50% in size
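A cell-based growth assay was used: compounds that relieve NS1-induced slow growth of budding yeast raise OD600. Assay medium was yeast nitrogen base with ammonium sulphate and -URA supplement, pH 6.0, with 2% galactose.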
Pf growth 48h – Primary qHTS for delayed death inhibitors of the malarial parasite plastid, 48 hour incubation; AID 504832, 2011; 310,000 tested, 5.9% active; P. falciparum luciferase growth in erythrocytes, 48 h; Potency, µM (doses to about 28.7 µM), for inactives: at the top dose activity change, negative = inhibition, hits mostly inhibitors; note: potency is the fitted concentration of half-maximal effect; % is set by controls: 0 for no effect and ±100 for the full control effect
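Firefly luciferase activity from engineered P. falciparum reports growth; inhibitors lower the luminescent signal. Cultures contained 2% hematocrit erythrocytes at 0.1% final parasitemia.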
An asterisk follows results filed as active; ! = repeats disagree. Rows were chosen to be rich in hits. Some 21% of all compounds tested hit in one or more screens of this group. Unless noted, calls come from the whole dose curve; as a rule, active = well fitted inhibition curve with a large enough effect; inconclusive = small, poorly fitted or top-dose-only effect, or another doubt; inactive = no such curve, though single readings can be large or run the other way.

c1ccc2c(c1)nc(N1CCOCC1)c1nnnn12 was read as CHX counter 32*, Pf growth 96h inconclusive, Shiga inhibitor active, NS1 inh 14% and Pf growth 48h 55%.
O=C(O)Cc1c(Cl)ccc(Cl)c1Cl was read as CHX counter -2 and Shiga inhibitor -14.
C(=N\Nc1nc(-c2ccccn2)nc2ccccc12)/c1ccccc1 was read as CHX counter 7, Pf growth 96h 2.1µM*, Shiga inhibitor 7, NS1 inh 3% and Pf growth 48h 4.7µM*.
`Cc1ccc2c(c1C)NC(=O)C21N2CCCC2C(C(=O)c2ccc3ccccc3c2)C12C(=O)Nc1ccccc12` (stereo unspecified) gave CHX counter 56*, Pf growth 96h 9.3µM*, Shiga inhibitor 39, NS1 inh 22% and Pf growth 48h 9.3µM*.
CN(C)C(=O)CCC(=O)N1CCCC(C(=O)c2ccc(C(F)(F)F)cc2)C1 (stereo unspecified) was read as CHX counter -7, Pf growth 96h 5%, Shiga inhibitor -4, NS1 inh 4% and Pf growth 48h 6%.
`COc1cc(OC)cc(C(=O)N[C@H](C(=O)Nc2ccccc2N2CCOCC2)C(C)C)c1` gave CHX counter 6, Pf growth 96h 8.3µM*, Shiga inhibitor -11 and NS1 inh -6%.
For Cc1nc(C)c(-c2csc(N)n2)s1 the results were CHX counter -1, Pf growth 96h 0.33µM*, Shiga inhibitor -10, NS1 inh 3% and Pf growth 48h -12%.
For Cc1onc(-c2ccccc2Cl)c1C(=O)Nc1cccc2nsnc12 the results were CHX counter -3, Pf growth 96h 29%, Shiga inhibitor -3, NS1 inh 4% and Pf growth 48h -3%.
CC(=C/c1ccc(C(C)C)cc1)/C=N/NC(=O)c1ccncc1 was read as CHX counter 36*, Pf growth 96h inconclusive, Shiga inhibitor 84*, NS1 inh 1% and Pf growth 48h 13µM*.
`CCOC(=O)C1CCCN(S(=O)(=O)c2ccc3ccccc3c2)C1` (stereo unspecified) gave CHX counter 1, Pf growth 96h -6%, Shiga inhibitor 14, NS1 inh -17% and Pf growth 48h 102%.
Screening O=C(C[n+]1ccccc1)N/N=C/c1ccc(Cl)cc1 returned Pf growth 96h 7.4µM* and Pf growth 48h inconclusive.
Screening O=C(O)[C@H](/C=C\c1ccccc1)c1ccccc1 returned NS1 inh 8%.
For N#Cc1cnc(NOCc2ccc(Cl)cc2)nc1 the results were CHX counter 2, Pf growth 96h 28%, Shiga inhibitor 15 and Pf growth 48h inactive.
`Cc1ccc(-c2nc(N)sc2-c2ccc(C)cc2)cc1` gave CHX counter -4, Pf growth 96h -15%, Shiga inhibitor -18 and Pf growth 48h -6%.
CC(=O)Nc1ccc2c(c1)nc(C)n2Cc1ccccc1 was read as CHX counter -4, Pf growth 96h 0.41µM*, NS1 inh 14% and Pf growth 48h 5%.
`C=CCN1C(=O)C(CC(=O)NCC)SC1=Nc1cc(Cl)ccc1Cl` (stereo unspecified) gave CHX counter -3, Pf growth 96h 1.2µM*, Shiga inhibitor -37, NS1 inh 2% and Pf growth 48h 43%.
Screening C/C(=N\NC(=O)Cc1cccn1C)c1cccs1 returned CHX counter -1, Pf growth 96h 15%, Shiga inhibitor 10, NS1 inh 9% and Pf growth 48h 12%.
For CCOC(=O)N1CCC(NC(=O)CCC(=O)N2CCOc3ccccc32)CC1 the results were CHX counter 7, Pf growth 96h inconclusive, Shiga inhibitor 4, NS1 inh inconclusive and Pf growth 48h 37%.
Screening O=C1Nc2ccccc2N=C(c2ccccc2)c2ccccc21 returned CHX counter 20*, Pf growth 96h inconclusive, Shiga inhibitor 17, NS1 inh -5% and Pf growth 48h inconclusive.
CCOc1ccc(NC(=O)Nc2cc(OCC(F)(F)F)cc(OCC(F)(F)F)c2)cc1 was read as CHX counter 7, Pf growth 96h 1.9µM*, Shiga inhibitor 7, NS1 inh 14% and Pf growth 48h 0.83µM*.
Cc1ccc(C(=O)OCC(=O)N(CC(C)C)c2c(N)n(Cc3ccccc3)c(=O)[nH]c2=O)o1 was read as Pf growth 96h 4% and Pf growth 48h 4%.
`COc1ccc(-c2ccc(SCC(=O)c3cccs3)nn2)cc1` gave CHX counter 34*, Pf growth 96h 41%, Shiga inhibitor 61*, NS1 inh -6% and Pf growth 48h 34%.
COC(=O)/C(=N/Nc1ccccc1C)Sc1nnc(C(O)c2ccccc2)n1-c1ccccc1 (stereo unspecified) was read as CHX counter -3, Pf growth 96h inconclusive, Shiga inhibitor -7, NS1 inh 12% and Pf growth 48h -21%.
Screening CCOC(=O)c1[nH]c2ccccc2c1NC(=S)Nc1ccccc1 returned CHX counter 23*, Pf growth 96h 54%, Shiga inhibitor 28, NS1 inh 9% and Pf growth 48h 76%.
Screening C[C@@H]1C(NC(=O)c2ccccc2)CC2CC1C2(C)C (stereo partly specified) returned CHX counter 6, Pf growth 96h 7.4µM*, Shiga inhibitor 15, NS1 inh -112% and Pf growth 48h -14%.
CC1(C)C2CCC1(CS(=O)(=O)NC(CC(=O)O)c1cccc(Br)c1)C(=O)C2 (stereo unspecified) was read as CHX counter 0, Pf growth 96h 3%, Shiga inhibitor -11, NS1 inh 10% and Pf growth 48h 4%.
For Cc1ccc2c(c1)S/C(=C/c1ccc[n+](C)c1)N2CCO the results were CHX counter -9, Pf growth 96h 6%, Shiga inhibitor 13 and Pf growth 48h inconclusive.
For CCC1(c2ccc(F)cc2)NC(=O)N(CC(=O)Nc2ccc(-c3nc4ccc(C)cc4s3)cc2)C1=O (stereo unspecified) the results were CHX counter 39*, Pf growth 96h 0%, Shiga inhibitor 107*, NS1 inh -33% and Pf growth 48h 251%.
`CC[n+]1c(/C=C/C=C/c2ccc(N(C)C)cc2)sc2ccccc21` gave CHX counter -3, Pf growth 96h 5%, Shiga inhibitor -4, NS1 inh -73% and Pf growth 48h -11%.
`Cc1cc(Nc2ccccc2)n(C(=O)c2ccc(Cl)cc2)n1` gave CHX counter 35*, Pf growth 96h inconclusive, Shiga inhibitor 72*, NS1 inh -30% and Pf growth 48h -15%.
For CCc1ccc(NC(=O)C(=S)NC2CCCCC2)cc1 the results were CHX counter 23*, Pf growth 96h 234%, Shiga inhibitor 57*, NS1 inh -3% and Pf growth 48h 165%.
